Screening results (PubChem BioAssay)
Pf Dd2 growth: Plasmodium falciparum Dd2 growth inhibition; P. falciparum Dd2 growth, SYBR Green, 72 h; Potency, µM (top dose mostly 28.9 µM), for the others: at the highest dose activity, negative = inhibition, usual class: inhibitors; 120,000 tested, 4.3% active; AID 1347417; active = well fitted inhibition curve with a large enough effect;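 also: plate controls were DMSO vehicle for no effect and reference drug for full effect; nearly all actives have a fitted effect of over 65% in size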
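Readout: SYBR Green fluorescence, 485 nm excitation, 535 nm emission, after ~16 h lysis at 37C. Before that, Dd2-infected red cells (2.5% hematocrit) grew 72 h with compound, 29 uM top final concentration.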
Active calls of the source: *; i = inactive; ! = not confirmed by another sample; [ ] = dose if it differs, or a comment. Many of the other results were omitted from the sample, so hits are more common in it than they were. Potency is read from the fitted curve at half-maximal effect.

SMILES | Pf Dd2 growth
O=C(NCc1ccc(F)cc1)C1CCc2nnc(C3CCN(C(=O)c4ccc(Cl)cc4Cl)CC3)n21 (stereo not given) | 53%
O=C(O)C1(O)CCN(c2ncc(F)c(N3CCOCC3)n2)CC1 | -22%
O=C(c1ccccc1F)N1CCn2c(nn(-c3ccc([N+](=O)[O-])cc3)c2=O)C1 | 16%
COc1ccc(CC(=O)Nc2sc3c(c2C(=O)Nc2ccccc2)CCCCC3)cc1 | 0%
COC[C@H]1CCCN1C(=O)CC[C@H]1CNC(=O)[C@@H]2[C@@H](CCN2Cc2ccccc2)N1C | 14%[44.1 µM]
COC(=O)N1CCC2(C1)C(=O)N(CCc1ccccc1)c1ccccc12 (stereo not given) | 13µM*!
COc1cccc(C(=O)N2CC(C(=O)NCCc3ccncc3)C3(CCOCC3)C2)c1 (stereo not given) | -1%
COc1ccc(Cn2ccc3nc(C)c(C(=O)N4CCN(c5cccc(OC)c5)CC4)cc3c2=O)cc1 | 13µM*
Cc1cnc(CC2CCN(C(=O)CC3CCCC3)CC2)n1Cc1ccc(F)cc1 | 3.2µM*
Cn1cc([C@@H](NC(=O)CCn2nnc3ccccc32)C2CC(O)C2)cn1 (stereo not given in full) | -23%
CC(=O)NC1(C)CCN(Cc2cccc(-c3cccc4ncccc34)c2)C1 (stereo not given) | i
c1ccc(-n2nccc2CN2CCC3(CCNCC3)C2)cc1 | -24%
CO[C@H]1C(=O)N(C2CCN(S(=O)(=O)c3ccccc3)CC2)[C@H]1c1ccncc1 | 21%
O=C(Nc1ccc2nc(SCCOc3ccccc3Cl)sc2c1)c1cccs1 | 2.8µM*
O=C1NC2(CCN(C(=O)c3ccccc3)CC2)COc2ccccc21 | i
CC(C)NC(=O)NC1CC2(CCN(C(=O)c3ccccc3)CC2)c2ccccc21 (stereo not given) | -22%
COCC(=O)NC[C@@H]1C=C(C)[C@H](Cc2nc3ccc(F)cc3[nH]2)C[C@H]1C(C)C | 13µM*
O=C(OCc1ccccc1)N1CCC(Oc2cnc3c(ccn3-c3cncnc3)c2)CC1 | i
COc1cc2c(cc1-c1nccn1-c1ccc(NC(C)=O)cc1)OCCO2 | -11%
CCOC(=O)c1cccc(Nc2nc(C(=O)OCC)nc3ccccc23)c1 | 7.9µM*
Cc1nc(C)c(C(=O)NC2CCc3nn(CC4CC4)c(=O)n3CC2)s1 (stereo not given) | 7%
O=c1c2c(n(Cc3cccnc3)n1-c1ccccc1)CN(CC1CCOCC1)CC2 | 4%[44.1 µM]
CC(C)c1ccc(NC(=O)CSC2=Nc3ccccc3C3=NC(CCC(=O)NCc4ccc(F)cc4)C(=O)N23)cc1 (stereo not given) | -11%
CCN(CCNC(=O)c1cc2c(s1)CN(C1CC1)C2)c1cccc(C)c1 | -27%
O=C1COCC2(CN1Cc1cccc(OC(F)(F)F)c1)CN(c1ccccc1F)C2 | 2.5µM*
SMILES | Pf Dd2 growth
CCN(CC)Cc1cnc2c(C(=O)NCCc3cccs3)cnn2c1 | -21%
O=C(CC1=C2CCCCC2N(Cc2ccccc2)C1=O)NC1CC1 (stereo not given) | -3%
CCn1c2c(c(=O)n1-c1ccccc1)CCN(C(=O)c1ccnn1C)C2 | 31%[44.1 µM]
C=CCNC(=O)N1CC[C@H]2CC(=O)N(CCN3CCNC3=O)CC[C@H]2C1 | 20%[44.1 µM]
CNC(=O)[C@@H]1CN(S(=O)(=O)c2ccc(C#N)cc2)C[C@H]1COC | 21%
CC(C)NC(=O)C[C@@H]1C[C@H]2O[C@H](CN(C)C)[C@@H](O)[C@H]2O1 | 37%[44.1 µM]
COc1ccc(NC(=O)C2CCN(c3cc(C(F)(F)F)ncn3)CC2)cc1 | i
Cc1ccc(-n2c(/C=C\c3ccc(F)cc3)nc3ccccc3c2=O)cc1Cl | i
CNC(=O)[C@@H]1CN(C(=O)c2ccc(C#N)cc2)C[C@H]1COC | 7%
c1cc(-c2cc(-c3ccncc3)c3cncn3c2)cc(N2CCOCC2)c1 | i
Cc1ccc(C(=O)N2CCCCCNC(=O)[C@@H]3CCCC[C@@H]32)cn1 | -6%
Cc1ccccc1Cn1c(SCc2ccc(C(=O)N3CCCCC3)cc2)nc2ccncc21 | 7.9µM*
Cc1cc(C)cc(NC(=O)c2cnn(-c3ccc(C)c(C)c3)c2C2CCNCC2)c1 | 4µM*
c1ccc(-c2nc(-c3cnccn3)no2)c(OC2CNC2)c1 | -16%
Cn1cnnc1CC1CCN(S(=O)(=O)c2ccc(F)cc2)CC1 | 6%
CC(C)N1C(=O)[C@@H]2[C@@H](CCN2C(=O)CSCC(=O)O)N(Cc2cccc(F)c2)C1=O | -5%[44.1 µM]
O=C(CSCCN1CCCC1)N1CCC(n2cnnc2)CC1 | 17%
Cc1cc(C)cc(N2CC(c3nc(-c4cccc(Cl)c4)no3)CC2=O)c1 (stereo not given) | 32%
Cc1ccc(CNC(=O)N2CCCCCCN(C)C(=O)[C@@H]3CCC[C@@H]32)cc1 | -10%
COC[C@@H]1CN(c2cnccn2)C[C@H]1C(=O)NCCc1ccccn1 | 7%
C[C@@H](NS(=O)(=O)c1ccc(Cl)cc1)c1onc(-c2cccnc2)c1C(=O)O | 61%[44.1 µM]
O=C(NC1C[C@H]2CC[C@@H](C1)N2C(=O)CC1CCCC1)c1ccc(F)cc1 (stereo not given in full) | -19%
O=C1CCNCCCC(CO)CCN1 (stereo not given) | i
O=C(Cn1nc2c(cc1=O)CCCCC2)N[C@@H](C(=O)O)c1ccccc1 | 2%
CCN(CC)c1ncccc1CNC(=O)CN1CC(c2ccccc2)CC1=O (stereo not given) | -9%
SMILES | Pf Dd2 growth
O=C(CN1CCOCC1)NC1CCc2nnc(C3CC3)n2CC1 (stereo not given) | 18%
CCOc1ccc(-c2cc3nc(C4CCN(C(=O)OC(C)(C)C)CC4)c(C(=O)Nc4ccc(C)cc4Cl)cn3n2)cc1 | 4µM*
COc1cccc(Nc2cc3c(cn2)NCCN(Cc2ccccc2)C3)c1 | i
CCCOc1ccc(C(=O)N(Cc2ccco2)Cc2ccco2)cc1 | 24%
Cc1ccc(NC(=O)c2cc3n(n2)CC(c2ccc(Cl)cc2)OC3)cc1F (stereo not given) | -12%
COc1ccc(CNC(=O)c2nnn3cc(C)[nH]c(=O)c23)cc1 | -28%
O=C1[C@@H]2C[C@@H](CN2Cc2ccc(Cl)cc2)Oc2ccccc2N1CC1CC1 | 13µM*
CN(CC1CCOC1)C(=O)Nc1ccccc1F (stereo not given) | 14%[5.79 µM]
COCCn1c(C)cc(O)c(C(c2ccc(F)cc2)N2CCN(c3ccccc3)CC2)c1=O (stereo not given) | i
O=C(NCc1nnc2n1C(C(=O)N1CCCC1)CC2)c1cccnc1 (stereo not given) | 3%
COc1ccccc1C(=O)NCCSc1c(C)[nH]c2ccccc12 | 15%
O=C(Cn1nc2c(cc1=O)CCCCC2)NCc1nc2ccccc2[nH]1 | -7%
c1c[nH]c(-c2nc3ncccc3[nH]2)c1 | -1%[44.1 µM]
OC1CN(Cc2ccccc2)CCN(Cc2ccc(OC(F)F)cc2)C1 (stereo not given) | i
Cc1ccc(OCc2nc(C3CCN(C(=O)c4ccncc4)CC3)no2)cc1 | i
COc1ccc(CC(=O)N[C@H]2CCOC[C@H]2C2CCOCC2)c(OC)c1 | -1%
CCCCNc1nc2c(S(=O)(=O)c3ccc(Cl)cc3)nnn2c2ccsc12 | -19%
